From ChEMBL document CHEMBL1961873, “Compounds: GSK PKIS; Assays: Nanosyn kinase panel” (2012)

Each compound was assayed against MAP kinase-interacting serine/threonine-protein kinase 2 (Homo sapiens) (UniProt Q9HBH9). Conditions: at 1 µM.
Sequence of MAP kinase-interacting serine/threonine-protein kinase 2 (Homo sapiens) (Q9HBH9 whole entry, looked up): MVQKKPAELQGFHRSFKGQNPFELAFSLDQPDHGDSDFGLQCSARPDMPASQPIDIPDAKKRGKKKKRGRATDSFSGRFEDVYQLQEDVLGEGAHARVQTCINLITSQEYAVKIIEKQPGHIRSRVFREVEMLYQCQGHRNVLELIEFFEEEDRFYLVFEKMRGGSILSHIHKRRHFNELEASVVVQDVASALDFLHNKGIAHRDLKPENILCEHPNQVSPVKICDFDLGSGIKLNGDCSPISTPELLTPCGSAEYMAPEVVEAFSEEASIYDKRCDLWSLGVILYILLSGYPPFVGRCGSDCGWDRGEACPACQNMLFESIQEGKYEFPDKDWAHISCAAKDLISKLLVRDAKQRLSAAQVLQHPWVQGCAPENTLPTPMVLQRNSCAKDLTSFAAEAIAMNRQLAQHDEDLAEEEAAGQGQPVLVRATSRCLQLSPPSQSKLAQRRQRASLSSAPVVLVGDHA

| SMILES | inhibition [%] |
| --- | --- |
| CCc1nn2ncccc2c1-c1ccnc(NC2CC2)n1 | 8.83 |
| COC(=O)c1sc(-n2cnc3cc(OC)c(OC)cc32)cc1OCc1ccccc1C(F)(F)F | -0.04 |
| [O-][S+]1CCN(Cc2ccc(-c3ccc4ncnc(Nc5ccc(OCc6cccc(F)c6)c(Cl)c5)c4c3)o2)CC1 | 6.51 |
| CCn1c(-c2nonc2N)nc2c(C#CC(C)(C)O)ncc(OC3CCNCC3)c21 | 2.87 |
| CC(C)(CO)CNC(=O)c1ccc2c(c1)/C(=N/Nc1ccc(S(N)(=O)=O)cc1)C(=O)N2 | 9.44 |
| CCCN1CCC(c2ccc(Nc3nc(Nc4cc(F)ccc4C(N)=O)c4cc[nH]c4n3)c(OC)c2)CC1 | 7.76 |
| COc1ccc(-c2cc(-c3c[nH]nc3-c3ccccn3)ccn2)cc1 | 6.65 |
| COc1ccc(-c2cc3c(N)ncnc3o2)cc1 | 4.21 |
| COC(=O)Nc1nc2ccc(S(=O)(=O)c3ccc(NC(=O)Nc4cc(C(F)(F)F)ccc4F)cc3)cc2[nH]1 | 0.01 |
| Fc1ccc(-c2nn3ccccc3c2-c2ccncc2)cc1 | 3.58 |
| CN1CCC(n2cnc(-c3ccc(F)cc3)c2-c2ccnc(N)n2)CC1 | 16.9 |
| COc1cccc(-n2ncc3c(N/N=C/c4ccc(F)cc4)ncnc32)c1 | 13.3 |
| Fc1cccc(COc2ccc(Nc3ncnc4sc(-c5ccco5)cc34)cc2Cl)c1 | 15.1 |
| Fc1ccc(-c2cc(-c3c[nH]nc3-c3ccccn3)ccn2)cc1 | 6.06 |
| CCCN(CCS(C)(=O)=O)Cc1ccc(-c2ccc3ncnc(Nc4ccc(OCc5cccc(F)c5)c(Cl)c4)c3c2)o1 | 10.9 |
| COc1cccc(-c2c[nH]c3c(N/N=C/c4ccncc4)ncnc23)c1 | 51.1 |
